Screens: PubChem, National Center for Advancing Translational Sciences (NCATS)
Rows were chosen to be rich in hits. Some 1.2% of all compounds tested hit in one or more screens of this group.
TRb SRC2 PPI: disrupts binding of human TR beta to SRC2. P10828. Potency, µM (highest dose often 106 µM), for inactives: at the top dose activity change, negative = inhibition, actives largely listed as inhibitors. AID 1469. TRbeta-SRC2 peptide binding, fluorescence polarization; receptor liganded with 1 µM T3. 0.065% of 280,000 active;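 also: plate controls were bound peptide for no effect and peptide without receptor for full effect; nearly all actives have a fitted effect of over 50% in size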
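TRb LBD 0.6 uM + Texas Red SRC2 peptide 20 nM, 1 uM T3, Tris buffer w/ 5% DMSO; compound pinned, 5 h RT; FP read ex 555/em 632; normalized to unbound and bound controls.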
RGS12 GoLoco inh: RGS12 GoLoco-Gai1 interaction inhibition. Potency, µM (doses to about 61.6 µM), for inactives: at the highest dose activity, negative = inhibition, actives largely listed as inhibitors. Gai1:RGS12 GoLoco peptide FP, rhodamine, 10 min. P63096. 0.44% of 230,000 active; active = well fitted inhibition curve with a large enough effect, not every such curve was filed as active; inactive = no such curve, though single readings can be large or run the other way; also: nearly all actives have a fitted effect of over 30% in size
Target sequence (P63096 whole entry, looked up): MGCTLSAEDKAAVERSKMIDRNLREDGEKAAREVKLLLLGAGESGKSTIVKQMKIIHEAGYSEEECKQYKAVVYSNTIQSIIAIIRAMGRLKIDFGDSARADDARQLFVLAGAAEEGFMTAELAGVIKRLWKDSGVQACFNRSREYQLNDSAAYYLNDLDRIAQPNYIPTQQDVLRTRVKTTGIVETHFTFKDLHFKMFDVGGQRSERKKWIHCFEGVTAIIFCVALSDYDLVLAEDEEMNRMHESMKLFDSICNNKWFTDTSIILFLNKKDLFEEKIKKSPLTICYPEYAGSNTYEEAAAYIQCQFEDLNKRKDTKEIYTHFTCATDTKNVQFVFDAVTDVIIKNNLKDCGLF
TexasRed fluor: alters Texas Red total fluorescence, flagging assay interference; 0.29% of 280,000 active; Potency, µM (highest dose often 106 µM), for inactives: at the highest dose fluorescence change, negative = quenching; TRb/SRC2 Texas Red total fluorescence interference; AID 1479; active = well fitted curve in either direction with a large enough effect; inconclusive = small, poorly fitted or top-dose-only effect
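Human TRb ligand-binding domain at 0.6 uM with 20 nM Texas Red SRC2 peptide in Tris buffer containing 1 uM T3 and 5% DMSO, incubated with compound 5 h at ambient temperature. Total fluorescence (555/632 nm) calculated as parallel + 2 × perpendicular.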
VDR inhibitor: inhibitors of human vitamin D receptor. VDR-SRC2-3 peptide fluorescence polarization, 2 h. P11473. Potency, µM, for inactives: max response, negative = inhibition, hits mostly inhibitors. AID 504847. 0.93% of 400,000 active
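Measured by FP: displacement of SRC2-3 coactivator peptide from VDR by library compounds, following a two-hour ambient incubation.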
GCN5L2 inh: GCN5L2 (KAT2A) acetyltransferase inhibition. Q92830. GCN5L2 HAT assay, ThioGlo1 CoA-SH fluorescence. Potency, µM (titrated, usually from 58.9 µM), for the others: at the top dose activity change, negative = inhibition, most hits filed as inhibitors. 0.21% of 390,000 active. AID 504327
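Enzyme at 20nM final was mixed with library compounds for 15 min at room temperature. Peptide H3(1-25) at 75uM, acetyl-CoA at 70uM and ThioGlo1 at 50uM were then added. Plates were read immediately and after 20 min (Ex340nm/Em540nm).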
* = called active by the depositor; ? = inconclusive; . = no result shown; ! = not active in a repeat; [ ] = dose if it differs, or a comment. Unless noted, calls follow the shape of the dose curve; as a rule, active = well fitted curve in the direction sought with a large enough effect; inconclusive = small, poorly fitted or top-dose-only effect, or another doubt; inactive = no such curve, though single readings can be large; an effect the other way counts as inactive or inconclusive. Unless noted, % is scaled to controls: 0 for no effect and ±100 for the full control effect; potency is read from the fitted curve at half-maximal effect.

SMILES	TRb SRC2 PPI	RGS12 GoLoco inh	TexasRed fluor	VDR inhibitor	GCN5L2 inh
Cc1ccc(F)cc1-c1ccc(C(=O)N=C(N)N)o1	-5.9%	.	1.1%	-1.1%	-2.4%
CCN1/C(=C/c2sc(-c3ccccc3C)c[n+]2C)Sc2ccccc21	-1.2%	10µM*	-0.9%	-10.8%	-19.2%
Cc1c(C2=CCN(S(=O)(=O)c3ccc(Br)cc3)CC2)c2ccccc2n1C	?	166.7%	28.2µM*[fluorescent]	-11.9%	-4.8%
CC(=O)Nc1ccc2c(c1)C(C)(C)C(C)N2C (configuration not stated)	?	176.9%	39.8µM*[fluorescent]	44.7µM*	1.8%
CC(=O)N1CCN(c2ccc(NCc3ccc(-c4ccc(Br)cc4)o3)cc2)CC1	.	.	.	79.4µM*	-7.7%
O=C(NCc1ccccc1)c1ccc(-c2ccccc2C(F)(F)F)o1	4.9%	-39.1%[88.7 µM]	-0.8%	112µM*!	-0.9%[88.6 µM]
CSCC[C@H](NC(=O)[C@@H]1CCCN1C(=O)[C@H](CCCN=C(N)N)NC(=O)[C@H](CC(C)C)NC(=O)[C@@H]1CCCN1C(=O)[C@@H](NC(=O)[C@@H](N)CCC(N)=O)C(C)C)C(=O)N[C@H](C(=O)N[C@@H](Cc1ccc(O)cc1)C(=O)N[C@@H](CCCCN)C(=O)O)[C@@H](C)O	4.2%	.	4.7%	-1.1%	4.7%
N#CC1=C(N)C(C#N)(C#N)C(c2ccncc2)C2CN(C(=O)OCc3ccccc3)CC=C12 (configuration not stated)	4.6%	55.0%	4.7%	?	10.7%
CCc1cccc(C)c1NC(=O)CN1C(=O)C2(SCC(=O)N2c2cccc(F)c2)c2ccccc21 (configuration not stated)	-24.3%	.	20µM*[quencher]	8.9%	1.9%
Cc1cc(=O)oc2c(OS(C)(=O)=O)c(OS(C)(=O)=O)ccc12	.	0.5%[14.2 µM]	.	.	.
CCC(CO)Oc1cc(NCc2ccc(C)cc2)c2ncn(C(C)C)c2c1 (configuration not stated)	.	.	.	-11.1%	-8.7%
C=CC1=C2C=C(C3CC3)N(CCCOC(C)C)C=C2C(=O)C(C)(OC(=O)c2ccco2)C1=O (configuration not stated)	-1.5%[11.2 µM]	-10.2%[14.2 µM]	-13.0%[11.2 µM]	.	.
O=C1C=C(NC2=CC3OC(c4ccccc4)OCC3OC2=O)CCC1 (configuration not stated)	-5.4%	0.7%	-1.5%	79.4µM*	-4.5%
COC(=O)c1ccc(NC(=O)C(=O)NCCc2csc(-c3ccc(F)cc3)n2)cc1	-10.1%	.	0.0004µM*[quencher]	17.1%	-3.5%
CN(C)CCC(=O)C(Cc1ccccc1)c1ccccc1 (configuration not stated)	.	.	.	44.7µM*	.
O=C1C=CC(=Nc2ccc(F)cc2)O1	.	.	.	79.4µM*	.
CC(C)(C)OC(=O)NCCCCC1=CC2=CC(=O)C(C)(OC(=O)C3CCCC3)C(=O)C2=CO1 (configuration not stated)	-4.6%	-0.6%	-0.5%	8.4%	.
O=C1C=CC2=C3c4cc(O)c(O)cc4CC3(O)COC2=C1O (configuration not stated)	6.2%	2.51µM*	?	?	.
CCN1CCN(c2cc(C)c3cc(NC(=O)/C=C/c4cccc(Cl)c4)ccc3n2)CC1	0.1%	.	-5.5%	26.3%	-8.3%
COc1ccccc1NCC(=O)c1ccc(Cl)cc1	.	.	.	79.4µM*	8.8%
CCCCCS(=O)(=O)CCCCCCCCCCn1c(-c2ccc(O)cc2)c(C)c2cc(O)ccc21	6.6%	2.7%	-1.7%	.	.
CCCCCCCC/C=C\C/C=C\C/C=C\CCCC(=O)O	-7.4%	2.9%	-2.2%	-1.8%	-8.1%
Nc1c(C(=O)Nc2nc3ccccc3s2)sc2nc(-c3cccs3)ccc12	?	56.2%	31.6µM*[quencher]	31.8%	-24.2%
N#Cc1nc(-c2ccc(OCc3ccc(Cl)cc3)cc2)oc1N1CCCC1	.	.	.	-17.8%	.
Cc1nc(-c2ccccc2)c(-c2ccncc2)o1	-4.3%	.	0.6%	0.6%	-5.5%
SMILES	TRb SRC2 PPI	RGS12 GoLoco inh	TexasRed fluor	VDR inhibitor	GCN5L2 inh
Cc1nn(C)c(C(=O)Sc2cccc(Cl)c2)c1[N+](=O)[O-]	1.1%	-11.7%	-5.7%	39.8µM*	-3.1%
Cc1cccc(OCCn2c(CCNC(=O)C3CCCCC3)nc3ccccc32)c1	.	.	.	-6.6%	.
c1ccc(C[n+]2cccc3c4ccccc4ccc32)cc1	.	12.6%	.	2.4%	-2.2%
CCCCC/C=C\C/C=C\C/C=C\CCCCC(=O)O	9.0%	-2.5%	0.1%	39.8µM*!	14.1µM*!
Cc1nn(C)c(C(=O)Sc2ccccc2)c1[N+](=O)[O-]	0.6%	-2.3%	-4.4%	-27.9%	-1.6%
NC(=S)c1ccc[n+]([C@@H]2O[C@@H](COP(=O)([O-])OP(=O)(O)OC[C@H]3O[C@@H](n4cnc5c(N)ncnc54)[C@H](OP(=O)(O)O)[C@@H]3O)C(O)C2O)c1 (some centres not stated)	.	.	.	1.3%	-21.2%
COc1ccccc1NC(=O)CSc1nc2c(sc3ccccc32)c(=O)n1CCN(C)C	0.7%	6.2%	-3.6%	79.4µM*	-18.3%
Nc1c(Cl)cc(Cl)cc1Cl	1.3%	9.6%	-0.6%	.	.
N#CC(c1ccc(Cl)cc1)c1ncc(C(F)(F)F)cc1Cl (configuration not stated)	-4.3%	2.9%	-3.0%	-19.2%	-9.2%
O=C(COC(=O)Cc1n[nH]c(=O)c2ccccc12)Nc1ccc(Cl)cc1F	6.4%	5.2%	-3.5%	-13.9%	-3.2%
O=C(OCCN1C(=O)c2cccc3c(N4CCOCC4)ccc(c23)C1=O)c1ccc(Cl)cc1Cl	-19.4%	17.8%	11.7%	6.9%	-7.4%
C[N+](C)(C)CCC(=O)c1cccc2ccccc12	1.5%	25.1µM*!	0.5%	2µM*	?
C/C(=N\NC(=O)c1cc2ccccc2cc1O)c1ccc2c(c1)OCO2	22.6%	60.3%	35.5µM*[quencher]	-8.3%	-3.9%
CCn1c2ccccc2c2cc(NC(=O)CSc3nnc(-c4ccc(OC)c(OC)c4)n3N)ccc21	-0.6%	25.4%	-1.0%	4.2%	5.62µM*
CCC(CO)Oc1cc(NCc2cccc(C)c2)c2ncn(C(C)C)c2c1 (configuration not stated)	.	.	.	89.1µM*	-13.6%
CCOc1ccc(C2OC34CCCCC3C(C#N)(C#N)C2(C#N)C(=N)O4)cc1OC (configuration not stated)	-9.4%	1.41µM*	0.7%	-9.8%	-15.7%
COc1ccc(N=Nc2nc3cc(Br)c(Br)cc3n2C)c(OC)c1	8.7%	1.58µM*	-0.1%	-20.1%	3.1%
CC(=O)OC1C=C[C@@H](OC(C)=O)C1 (some centres not stated)	3.3%	.	-8.7%	-0.4%	45.6%
CC(=O)/C=C1/C(=O)Nc2ccccc21	3.3%	-4.7%	0.3%	44.7µM*	-28.7%
NC(=O)c1c(NC(=O)c2noc3c2CCCC3)sc2c1CCCC2	-3.5%	.	-20.0%	50.1µM*	-26.4%
